Several values for one entry are separate records, joined by “and”; a condition that tells them apart may be missing. Equal entries are not always repeated. This is part of a sample that, as a whole, favours compounds with a hit. Of some 83,000 tested, about 20% had one in any assay.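 Percent growth is the endpoint: 0 to 100 indicates growth inhibition (40 means 60% inhibition), 0 means no net growth, and negative values indicate cell death.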 Values without a mark were called inactive. Activity calls are given as the source filed them. Rule for the calls: active = growth percent below 10; inactive = the rest.
Tests used:
Assay in all cases: NCI-60 one-dose screen, 48 h (100 = growth as untreated, 0 = no growth, -100 = all killed)
[1] = tested on: SK-MEL-2 melanoma; settings: 10 µM
[2] = tested on: EKVX NSCLC; settings: 10 µM
[3] = tested on: SN12C renal; settings: 10 µM
[4] = tested on: UO-31 renal; settings: 10 µM
[5] = tested on: ACHN renal; settings: 10 µM
[6] = tested on: CAKI-1 renal; settings: 10 µM
[7] = tested on: A498 renal; settings: 10 µM
[8] = tested on: MOLT-4 leukemia; settings: 10 µM
[9] = tested on: SR leukemia; settings: 10 µM
[10] = tested on: RPMI-8226 leukemia; settings: 10 µM
[11] = tested on: OVCAR-8 ovarian; settings: 10 µM
[12] = tested on: OVCAR-5 ovarian; settings: 10 µM
[13] = tested on: OVCAR-4 ovarian; settings: 10 µM
[14] = tested on: SK-OV-3 ovarian; settings: 10 µM
[15] = tested on: IGROV1 ovarian; settings: 10 µM
[16] = tested on: OVCAR-3 ovarian; settings: 10 µM
[17] = tested on: HS 578T breast; settings: 10 µM
[18] = tested on: TK-10 renal; settings: 10 µM unless noted
[19] = tested on: HL-60(TB) leukemia; settings: 10 µM
[20] = tested on: CCRF-CEM leukemia; settings: 10 µM

Row | Structure (SMILES) | growth [1] | growth [2] | growth [3] | growth [4] | growth [5] | growth [6] | growth [7] | growth [8] | growth [9] | growth [10] | growth [11] | growth [12] | growth [13] | growth [14] | growth [15] | growth [16] | growth [17] | growth [18] | growth [19] | growth [20]
1 | Cn1c(O)c(N=O)c(=O)n(C)c1=O | 108% and 109% | 110% and 107% | 108% and 94.7% | 89.1% and 85.7% | 110% and 105% | 107% and 113% | 84.5% and 97% | 101% and 99.9% | 103% and 80% | 110% and 92% | 99.6% and 111% | 116% and 98.1% | 116% and 111% | 108% and 104% | 111% and 114% | 101% and 94.8% | 97.1% and 98.9% |  |  | 
2 | COC12C(COC(N)=O)C3=C(C(=O)C(C)=C(N)C3=O)N1CC1C2N1C (configuration not stated) | 91.4% | 91.7% | 46.8% | 32.7% | 10.8% | 16.6% | 46.9% | 7.02% (active) |  | 51.7% |  | 67.5% | 70.5% | 54.7% | 24.4% | 79.2% | 67.1% | 69.4% |  | 
3 | COC(C(=O)C(O)C(C)O)C1Cc2cc3cc(OC4CC(OC(C)=O)C(OC5CC(O)C(OC)C(C)O5)C(C)O4)cc(O)c3c(O)c2C(=O)C1OC1CC(OC2CC(OC3CC(C)(O)C(OC(=O)C(C)C)C(C)O3)C(O)C(C)O2)C(O)C(C)O1 (configuration not stated) | -60.7% (active) | -16% (active) | 5.41% (active) | -35.2% (active) | 3.27% (active) | 17.1% |  | -25.4% (active) | -23.4% (active) | -32.4% (active) |  | -43.5% (active) | -0.721% (active) | 9.37% (active) | -39.4% (active) | -4.25% (active) |  | 20.2% | -46.3% (active) | 
4 | COS(=O)(=O)c1ccccc1 | 101% | 112% | 112% | 89.5% | 101% | 104% | 112% | 85.4% |  | 89.9% | 101% | 104% | 110% | 101% | 120% |  | 110% |  | 106% | 99.7%
5 | O=C(O)c1cc(Cc2ccc(O)c(C(=O)O)c2)ccc1O (tested in a mixture with another compound) | -53.3% (active) | 73.8% | 87.1% | 42.6% | 77% | 58.4% | 84.7% | 54.3% | 80.4% | -5.46% (active) | 68.1% | 65.1% | 66.9% | 95.4% | -81.4% (active) | 70.4% | 72.6% |  | 21.3% | 
6 | O=S(=O)(F)c1ccc(Cl)cc1 | 124% | 110% | 105% | 91.5% | 111% | 105% | 122% | 105% |  | 97.9% | 102% | 113% | 115% | 104% | 113% |  |  |  |  | 92.7%
7 | O=[N+]([O-])c1ccc(Br)c([N+](=O)[O-])c1 | 96.8% | 115% | 90.1% | -18.2% (active) | 52.6% | -93.5% (active) | 98.3% | 68.4% |  | 102% | 91.9% | 108% | 103% | 113% | 63.5% | 87.8% | 105% |  | 43% | 
8 | O=C1CCC(=O)N1SC(Cl)(Cl)Cl | 97% | 117% | 102% | 99.1% | 110% | 109% | 127% | 90.4% | 95.2% | 108% | 106% | 110% | 110% | 109% | 92.6% |  |  |  |  | 94.5%
9 | NC(=O)c1cc([N+](=O)[O-])c(Cl)c([N+](=O)[O-])c1Cl | -14.5% (active) | 35.8% | 18.8% | -62.6% (active) | -89.7% (active) |  |  | -15.3% (active) |  | 9.48% (active) | -24.6% (active) | 78.2% | -58.8% (active) | 101% | 27.6% | -97.4% (active) |  | -100% (active) |  | -23.5% (active)
10 | C=NCC#N | 96.9% and 82.2% | 115% | 99.9% and 99.6% | 87.1% and 91.8% | 96.7% and 105% | 98.1% and 115% | 110% | 94.6% and 107% | 83.8% and 108% | 92.4% and 115% | 104% and 108% | 98.8% and 93.5% | 114% and 108% | 113% and 96.6% | 110% and 115% |  | 124% |  |  | 118%
11 | [O-][n+]1ccccc1S | 41.2% | 72.7% | 58.7% | 62% | 32.2% | 37.9% | 78.7% | 32.1% |  | 5.89% (active) | 17.2% | 59.1% | 36.2% | 91.1% | 6.4% (active) | 16.9% | 64% |  | 109% | 8.62% (active)
12 | CC(=O)[O][Hg][c]1c(C)c(C)cc(C)c1C | -48.3% (active) | -62.9% (active) | -13.8% (active) | -86.2% (active) | 34.1% | -83.9% (active) | 101% | -5.69% (active) | -27.6% (active) | 7.45% (active) | 15.3% | -9.8% (active) | -93.2% (active) | 97.5% | -73.2% (active) | -93.6% (active) | -1.53% (active) |  | -13.1% (active) | 
13 | COc1cc(/C=C/[N+](=O)[O-])cc(OC)c1OC | 63.6% | 73.6% | 30.7% | -85.3% (active) | -42.2% (active) | -78.2% (active) | 47.1% | 8.23% (active) |  | -27.6% (active) | 1.78% (active) | 23% | 34.2% | 89.9% | -22% (active) | -30.9% (active) | 8.36% (active) |  | -16.6% (active) | 
14 | CC(C)C1(NC(=O)C2CC3c4cccc5[nH]cc(c45)CC3N(C)C2)OC2(O)C3CCCN3C(=O)C(Cc3ccccc3)N2C1=O (configuration not stated) | 107% | 98.8% | 99.4% | 91.3% | 83% | 110% | 97.5% | 65.8% |  | 108% |  | 72.2% | 70.9% | 116% | 108% |  | 99.5% |  | 73.9% | 135%
15 | CC[C@@H](C)[C@@H]1NC(=O)C(NC(=O)C(CC(C)C)N(C)C(=O)C2CCCN2C(=O)C(C)O)C(C)OC(=O)C(Cc2ccc(OC)cc2)N(C)C(=O)C2CCCN2C(=O)C(CC(C)C)NC(=O)C(C)C(=O)C(C(C)C)OC(=O)C[C@H]1O (some centres not stated) | -52.4% (active) | -10.5% (active) | -14.5% (active) | -33.2% (active) | -70.5% (active) | -6.01% (active) |  | -15.8% (active) |  | -27.5% (active) |  | -71.8% (active) | -30.8% (active) | -38.5% (active) | -40.4% (active) | -39.6% (active) |  | -15.3% (active) |  | 
